PTHR1 ag: PTHR1 (human) receptor agonism. actives 0.075% (n = 410,000). HEK293 GP2 PTHR1 cells, GloSensor cAMP luminescence, 1 h. Potency, µM (doses to about 115 µM), for inactives: at the top dose activation, hits mostly activators. Q03431; further: nearly all actives have a fitted effect of over 55% in size
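HEK-293-derived GP2 cells expressing PTHR1 and a GloSensor cAMP reporter, 3,000/well, plated overnight, given luciferin plus IBMX (each 0.5 mM as added) for 1 h at 37 °C, then compound for 1 h at 37 °C. Luminescence was read after 15 min at room temperature.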
RGS4 inhibitor: inhibitors of human regulator of G protein signaling 4 | Transcreener GDP fluorescence polarization, RGS4-accelerated GTP hydrolysis | Potency, µM (titrated, usually from 114 µM), without a hit: at the top dose activity change, negative = inhibition, most hits filed as inhibitors | actives 0.039% (n = 390,000) | AID 504845; further: on the % scale 0 is the no-effect control and ±100 the full control effect; nearly all actives have a fitted effect of over 75% in size
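MLSMR compounds (23 nl, pin-transferred) preincubated 10 min at room temperature with a 500nM (2x) first reagent, then RGS4 at 900nM (2x) plus Transcreener GDP mix added; fluorescence polarization (620/688 nm) read before and after 90 min at 30 °C.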
KAT2A inh: GCN5L2 (KAT2A) acetyltransferase inhibition | GCN5L2 HAT assay, ThioGlo1 CoA-SH fluorescence | Potency, µM (titrated, usually from 58.9 µM), without a hit: at the top dose activity change, negative = inhibition, actives largely listed as inhibitors | actives 0.21% (n = 390,000) | AID 504327; further: on the % scale 0 is the no-effect control and ±100 the full control effect
Target sequence (Q92830 whole entry, looked up): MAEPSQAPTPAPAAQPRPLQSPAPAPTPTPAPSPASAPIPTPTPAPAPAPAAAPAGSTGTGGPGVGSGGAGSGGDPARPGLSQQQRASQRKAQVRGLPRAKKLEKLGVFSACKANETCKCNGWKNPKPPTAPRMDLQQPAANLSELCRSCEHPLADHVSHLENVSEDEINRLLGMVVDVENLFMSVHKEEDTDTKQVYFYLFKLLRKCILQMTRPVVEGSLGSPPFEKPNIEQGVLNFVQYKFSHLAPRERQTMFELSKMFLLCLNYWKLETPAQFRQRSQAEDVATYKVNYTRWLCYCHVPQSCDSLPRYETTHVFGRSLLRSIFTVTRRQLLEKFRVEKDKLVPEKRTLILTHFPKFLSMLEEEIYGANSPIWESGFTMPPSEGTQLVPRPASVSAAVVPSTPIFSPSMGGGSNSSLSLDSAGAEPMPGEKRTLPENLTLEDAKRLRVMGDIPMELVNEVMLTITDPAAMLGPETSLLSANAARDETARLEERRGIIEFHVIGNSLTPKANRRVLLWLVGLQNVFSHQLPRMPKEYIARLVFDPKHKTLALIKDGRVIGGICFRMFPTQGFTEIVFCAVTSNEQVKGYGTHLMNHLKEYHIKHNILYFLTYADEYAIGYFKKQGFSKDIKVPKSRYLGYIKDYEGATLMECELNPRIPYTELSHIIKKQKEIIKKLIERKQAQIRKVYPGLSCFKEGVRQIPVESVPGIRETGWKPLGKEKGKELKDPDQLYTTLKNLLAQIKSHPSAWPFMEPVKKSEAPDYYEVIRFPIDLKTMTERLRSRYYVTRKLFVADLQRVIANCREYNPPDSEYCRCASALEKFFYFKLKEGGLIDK
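Preincubate 20nM GCN5L2 with compound 15 min, RT → add 50uM ThioGlo1 + 75uM H3(1-25) + 70uM acetyl-CoA → read fluorescence 0 and 20 min. Primary qHTS; fluorescent artifacts likely.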
HEK293 tox: cytotoxic in the GLP-1 receptor inverse agonist counter-screen; actives 0.13% (n = 410,000); HEK293 cAMP-luciferase reporter cells, luminescence, 24 h; AID 624418; Potency, µM (top dose mostly 38.3 µM), inactives show at the highest dose activity change, negative = inhibition, actives largely listed as inhibitors;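 further: loss of luciferase light is scored as toxicity; on the % scale 0 is the no-effect control and ±100 the full control effect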
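Luminescence readout: signal drop marks cytotoxicity. Plated cells grew 12 h at 37 °C, 5% CO2, received 23 nL compound for 24 h, then got luciferase reagent, read after 12 min at RT.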
GLP-1R inv ag: GLP-1 receptor (human) inverse agonism | HEK293 GLP-1R CRE-luciferase, luminescence, 24 h; GLP-1R form is constitutively active | Potency, µM (highest dose often 38.3 µM), for inactives: at the top dose activity change, negative = inhibition, hits mostly inhibitors | actives 1.6% (n = 410,000); further: on the % scale 0 is the no-effect control and ±100 the full control effect; nearly all actives have a fitted effect of over 55% in size
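Seeding at 200 cells/uL, 12 h culture, 24 hr compound treatment, then luciferase reagent and a luminescence read; cells are HEK293 stably expressing a constitutively active GLP-1R plus cAMP-responsive luciferase.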
GLP-1R agonist: agonists of human GLP-1 receptor; P43220; HEK293 GLP-1R CRE-luciferase, luminescence, 4-6 h; cells express a hypersensitive GLP-1R form; Potency, µM (titrated, usually from 45.6 µM), for the others: at the highest dose activation, most hits filed as activators; actives 0.007% (n = 380,000); AID 624172; further: % of control where 0% means no effect
* marks the source's active call; other numbers are inactive results; i = inactive; ? = inconclusive; . = no result given; [ ] = another dose, or the depositor's remark. Hits are enriched below; roughly 1.8% of the tested compounds scored in any of these assays. The call rests on the fitted dose curve; in most records, active means well fitted curve in the direction sought with a large enough effect; inconclusive means small, poorly fitted or top-dose-only effect, or another doubt; inactive means no such curve, though single readings can be large; an effect the other way counts as inactive or inconclusive. Potency means the concentration at half of the fitted maximal effect.

SMILES	PTHR1 ag	RGS4 inhibitor	KAT2A inh	HEK293 tox	GLP-1R inv ag	GLP-1R agonist
CSc1ccccc1NC(=O)CSCc1ccc(C)cc1	i	-10%	-14%	-28%	5µM*	10%
CCC(C)c1ccccc1NC(=O)CN(C)CCOc1ccc(Cl)cc1 (stereo not given)	-4%	-25%	-11%	-21%	10µM*	12%
O=C(NNC1=C(C(=O)C(F)(F)F)CCC1)c1cccc(O)c1	i	12%	-1%	1%	?	1%
COc1ccc(-n2c(=O)c3c4c(sc3n(Cc3ccc(C)cc3C)c2=O)CCC4)c(OC)c1	-40%	17%	-7%	11%	-2%	.
Cc1ccc(C)c(NC(=S)c2ccc3ccccc3n2)c1	-13%	-1%	-6%	2.8µM*	5.6µM*	4%
COc1ccc(C(O)(CCC(C)C)C(CN2CCOCC2)c2ccccc2)cc1 (stereo not given)	-33%	-15%	-18%	?	10µM*	1%
Cc1cc(C)c2[nH]c(O)c(N=NC(=S)NCC3CCCO3)c2c1 (stereo not given)	i	-12%	-2%	8.9µM*	?	11%
CC(C)N(C)c1ncnc2c1ncn2[C@H]1CN(Cc2cccs2)C[C@@H](CO)O1	-25%	.	.	-2%	31%	?
Cc1ccc(C(=O)C(C)OC(=O)C2CCN(c3ccc(C(F)(F)F)cn3)CC2)cc1 (stereo not given)	-28%	5%	-9%	7%	10µM*	10%
Cc1cccc(-n2nnnc2SCC(=O)Nc2ccc(N3CCN(C)CC3)cc2)c1	-9%	-41%[56.9 µM]	-10%	-18%	?	3%
CCCSc1cc(N2CCOCC2)nc(-c2ccccc2Cl)n1	-9%[57.5 µM]	-11%	-10%	-13%	10µM*	8%
O=C(NC1=NCCS1)c1cccc2ccccc12	-58%	12%	-3%	4%	2%	11%
CCOC(=O)c1c(Nc2cccc(C)c2)nnc(-c2ccccc2)c1-c1ccccc1	i	6%	-13%	-7%	?	-4%
COc1ccc(CCn2c(=S)[nH]c(=O)c3nccnc32)cc1OC	.	11%	.	.	.	.
Cc1[nH]n(-c2ccccc2)c(=O)c1/C=N/NC(=O)c1cccc(F)c1	-36%	-15%	0%	-16%	7.9µM*	0%
O=C1Nc2ccccc2C(=O)N(Cc2ccccc2)C1C(=O)NC1CC1 (stereo not given)	-20%	.	.	3%	25%	.
O=C1C2C3C=CC(O3)C2C(=O)N1Nc1ccccc1 (stereo not given)	i	12%	.	-4%	8.9µM*	4%
COc1cc(NC(=O)Nc2ccccc2OC)c(OC)cc1NC(=O)CN1CCCCC1	i	-24%	-6%	-29%	?	-1%
C=C[C@]1(C)C[C@H]1[C@H](NP(=O)(c1ccccc1)c1ccccc1)c1ccccc1	-4%	-51%	0%	1%	-5%	-2%
CCOC(=O)c1c(NC(=S)N2CCN(C)CC2)sc(C)c1-c1ccccc1	-1%	?	-8%	?	1.8µM*	-3%
CCCCn1c(N)c(N(CC(C)C)C(=O)CC2OC(=O)c3ccccc32)c(=O)[nH]c1=O (stereo not given)	-11%	14%	-2%	-10%	72%	16%
C/C(=N\NC(=O)c1cc(-c2cccs2)nc2ccccc12)c1ccccn1	i	16%[11.4 µM]	-13%	?	2.8µM*	7%
COc1ccc2c(c1OC)C(=O)N1C2SC(C)(C)[C@H]1C(=O)NCCCOC(C)C (stereo not given in full)	-71%	8%	-3%	5%	13%	-1%
COc1ccccc1C(O)(c1ccccc1)C(CN1CCOCC1)c1ccccc1 (stereo not given)	i	-33%	-6%	-12%	10µM*	-2%
CCOC(=O)C1=CN(Cc2ccco2)S(=O)(=O)N(C)C1CC (stereo not given)	-17%	-37%	-3%	8%	4%	3%

Screening data as filed in PubChem.
